In PMC11006913 one finds binding signal data, which are given here for 15 sequences.

Common to all, as to assay: PBM; 200 nM protein, PBS
Common to all, as to details: dsDNA, one strand shown

Experiment [1] concerns the target HOXB9 (Homo sapiens, UniProt P17482 171-250, T197M).
Experiment [2] concerns the target HOXC9 (Homo sapiens, UniProt P31274 178-260, K195R).
For experiment [3], the target named is HOXA7 (Homo sapiens, UniProt P31268 116-202).
Another experiment addresses T1, PAX4 (Homo sapiens, UniProt O43316 9-242, R200K).
T1 sequence: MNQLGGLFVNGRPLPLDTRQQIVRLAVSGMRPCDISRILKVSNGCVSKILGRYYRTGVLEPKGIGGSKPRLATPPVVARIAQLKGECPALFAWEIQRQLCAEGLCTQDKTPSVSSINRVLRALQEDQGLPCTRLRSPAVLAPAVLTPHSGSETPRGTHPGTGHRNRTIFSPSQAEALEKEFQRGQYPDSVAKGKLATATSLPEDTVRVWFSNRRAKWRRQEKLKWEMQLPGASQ

Experiment [4] addresses HOXB6 (Homo sapiens, UniProt P17509 132-218, K202E).
The target of experiment [5] is HOXD13 (Homo sapiens, UniProt P35453 263-343, T313R).
Sequence of HOXD13 (Homo sapiens, UniProt P35453 263-343, T313R) (P35453 263-343 T313R): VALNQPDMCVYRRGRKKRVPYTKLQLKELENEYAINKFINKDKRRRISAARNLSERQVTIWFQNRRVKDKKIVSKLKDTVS
For experiment [6], the target named is HOXC9 (Homo sapiens, UniProt P31274 178-260, R193K).
Sequence of HOXC9 (Homo sapiens, UniProt P31274 178-260, R193K) (P31274 178-260 R193K): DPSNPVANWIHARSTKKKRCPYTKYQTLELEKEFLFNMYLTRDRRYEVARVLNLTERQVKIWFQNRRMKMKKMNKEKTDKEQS
Experiment [7] addresses HOXD13 (Homo sapiens, UniProt P35453 263-343).
In experiment [8] the target is HOXD13 (Homo sapiens, UniProt P35453 263-343, T313A).
Sequence of HOXD13 (Homo sapiens, UniProt P35453 263-343, T313A) (P35453 263-343 T313A): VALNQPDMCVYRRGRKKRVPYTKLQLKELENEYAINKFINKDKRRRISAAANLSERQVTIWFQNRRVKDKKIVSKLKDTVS
The target in experiment [9] is HOXC9 (Homo sapiens, UniProt P31274 178-260, R222W).
Sequence of HOXC9 (Homo sapiens, UniProt P31274 178-260, R222W) (P31274 178-260 R222W): as the sequence (P31274 178-260 R193K) above, with K16R, R45W counted along it
Experiment [10] has as its target HOXA7 (Homo sapiens, UniProt P31268 116-202, W177C).
Experiment [11] concerns the target HOXB6 (Homo sapiens, UniProt P17509 132-218).
The target in experiment [12] is HOXC10 (Homo sapiens, UniProt Q9NYD6 254-340).
Sequence of HOXC10 (Homo sapiens, UniProt Q9NYD6 254-340) (Q9NYD6 254-340): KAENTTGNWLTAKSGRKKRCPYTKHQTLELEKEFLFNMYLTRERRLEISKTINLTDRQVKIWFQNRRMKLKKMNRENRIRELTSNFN
Experiment [13] addresses HOXB9 (Homo sapiens, UniProt P17482 171-250).
The target in experiment [14] is HOXC9 (Homo sapiens, UniProt P31274 178-260).
Sequence of HOXC9 (Homo sapiens, UniProt P31274 178-260) (P31274 178-260): as the sequence (P31274 178-260 R193K) above, with K16R counted along it
The target of experiment [15] is HOXC10 (Homo sapiens, UniProt Q9NYD6 254-340, K271E).
Sequence of HOXC10 (Homo sapiens, UniProt Q9NYD6 254-340, K271E) (Q9NYD6 254-340 K271E): as the sequence (Q9NYD6 254-340) above, with K18E counted along it
In experiment [16] the target is HOXB9 (Homo sapiens, UniProt P17482 171-250, R186Q).
Sequence of HOXB9 (Homo sapiens, UniProt P17482 171-250, R186Q) (P17482 171-250 R186Q): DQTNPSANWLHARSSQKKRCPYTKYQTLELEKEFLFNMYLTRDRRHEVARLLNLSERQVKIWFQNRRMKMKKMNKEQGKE
For a further experiment, the target named is T2, VENTX (Homo sapiens, UniProt O95231 78-163).
T2 sequence: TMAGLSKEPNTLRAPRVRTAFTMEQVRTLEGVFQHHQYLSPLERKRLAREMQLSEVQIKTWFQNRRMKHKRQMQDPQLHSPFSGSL

The target of another experiment is SHOX (Homo sapiens, UniProt O15266 103-189, R173C).
Sequence of SHOX (O15266 103-189 R173C): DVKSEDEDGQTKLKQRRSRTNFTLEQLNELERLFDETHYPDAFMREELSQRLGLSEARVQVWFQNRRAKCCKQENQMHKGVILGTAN

Sequence of HOXB9 (Homo sapiens, UniProt P17482 171-250, T197M) (P17482 171-250 T197M): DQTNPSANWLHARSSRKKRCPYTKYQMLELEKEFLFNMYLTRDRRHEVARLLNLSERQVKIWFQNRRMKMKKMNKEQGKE
Sequence of HOXB6 (Homo sapiens, UniProt P17509 132-218, K202E) (P17509 132-218 K202E): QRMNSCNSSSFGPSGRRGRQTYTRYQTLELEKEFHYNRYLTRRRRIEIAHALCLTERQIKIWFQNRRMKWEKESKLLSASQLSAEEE
Sequence of HOXA7 (Homo sapiens, UniProt P31268 116-202) (P31268 116-202): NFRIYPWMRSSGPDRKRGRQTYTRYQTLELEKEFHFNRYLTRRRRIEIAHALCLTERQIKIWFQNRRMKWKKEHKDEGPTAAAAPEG
Sequence of HOXC9 (Homo sapiens, UniProt P31274 178-260, K195R) (P31274 178-260 K195R): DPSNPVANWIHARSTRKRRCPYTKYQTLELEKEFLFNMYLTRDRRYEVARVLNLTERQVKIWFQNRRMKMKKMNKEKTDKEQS
Sequence of HOXB6 (Homo sapiens, UniProt P17509 132-218) (P17509 132-218): as the sequence (P17509 132-218 K202E) above, with E71K counted along it
Sequence of HOXA7 (Homo sapiens, UniProt P31268 116-202, W177C) (P31268 116-202 W177C): as the sequence (P31268 116-202) above, with W62C counted along it
Sequence of HOXB9 (Homo sapiens, UniProt P17482 171-250) (P17482 171-250): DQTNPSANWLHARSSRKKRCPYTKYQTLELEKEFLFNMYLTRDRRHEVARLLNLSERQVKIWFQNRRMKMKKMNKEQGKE
Sequence of HOXD13 (Homo sapiens, UniProt P35453 263-343) (P35453 263-343): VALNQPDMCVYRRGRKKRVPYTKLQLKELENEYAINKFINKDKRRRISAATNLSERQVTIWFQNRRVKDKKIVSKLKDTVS

In the case of TATTAATA, the binding signal in the experiment with HOXB9 [1] is 10.1 upbm affinity estimate (log intensity, higher = more binding, comparable within an allelic series); with HOXC9 [2], 12.6 upbm affinity estimate (log intensity, higher = more binding, comparable within an allelic series); with HOXA7 [3], 11.2 upbm affinity estimate (log intensity, higher = more binding, comparable within an allelic series); in the experiment with PAX4, 11.7 upbm affinity estimate (log intensity, higher = more binding, comparable within an allelic series); with HOXB6 [4], 10 upbm affinity estimate (log intensity, higher = more binding, comparable within an allelic series); with HOXD13 [5] it was 10.9 upbm affinity estimate (log intensity, higher = more binding, comparable within an allelic series). In addition, the binding signal in the experiment with HOXC9 [6] was 12.5 upbm affinity estimate (log intensity, higher = more binding, comparable within an allelic series); with HOXD13 [7], 11.9 upbm affinity estimate (log intensity, higher = more binding, comparable within an allelic series); with HOXD13 [8], 12 upbm affinity estimate (log intensity, higher = more binding, comparable within an allelic series); with HOXC9 [9] it was 11.1 upbm affinity estimate (log intensity, higher = more binding, comparable within an allelic series); in the experiment with HOXA7 [10], 9.08 upbm affinity estimate (log intensity, higher = more binding, comparable within an allelic series); with HOXB6 [11] it was 11.7 upbm affinity estimate (log intensity, higher = more binding, comparable within an allelic series).

ACATTAAT: the binding signal is 10.1 upbm affinity estimate (log intensity, higher = more binding, comparable within an allelic series) in the experiment with HOXB9 [1]; 12.7 upbm affinity estimate (log intensity, higher = more binding, comparable within an allelic series) with HOXC9 [2]; 11.6 upbm affinity estimate (log intensity, higher = more binding, comparable within an allelic series) with HOXA7 [3]; 12.2 upbm affinity estimate (log intensity, higher = more binding, comparable within an allelic series) with HOXC10 [12]; 10.1 upbm affinity estimate (log intensity, higher = more binding, comparable within an allelic series) with HOXB6 [4]; 11.9 upbm affinity estimate (log intensity, higher = more binding, comparable within an allelic series) with HOXB9 [13]. Also, the binding signal was 12.7 upbm affinity estimate (log intensity, higher = more binding, comparable within an allelic series) with HOXC9 [14]; 12.7 upbm affinity estimate (log intensity, higher = more binding, comparable within an allelic series) with HOXC9 [6]; 12 upbm affinity estimate (log intensity, higher = more binding, comparable within an allelic series) in the experiment with HOXC10 [15]; 11.7 upbm affinity estimate (log intensity, higher = more binding, comparable within an allelic series) with HOXB9 [16]; 11 upbm affinity estimate (log intensity, higher = more binding, comparable within an allelic series) with HOXC9 [9]; 8.92 upbm affinity estimate (log intensity, higher = more binding, comparable within an allelic series) in the experiment with HOXA7 [10]. Also, in the experiment with HOXB6 [11], the binding signal is 12 upbm affinity estimate (log intensity, higher = more binding, comparable within an allelic series).

For GTCATTAA, the binding signal with HOXB9 [1] was 10.4 upbm affinity estimate (log intensity, higher = more binding, comparable within an allelic series); with HOXC9 [2], 13.1 upbm affinity estimate (log intensity, higher = more binding, comparable within an allelic series); in the experiment with VENTX it was 12.6 upbm affinity estimate (log intensity, higher = more binding, comparable within an allelic series); with HOXA7 [3], 12.2 upbm affinity estimate (log intensity, higher = more binding, comparable within an allelic series); in the experiment with HOXC10 [12], 12.6 upbm affinity estimate (log intensity, higher = more binding, comparable within an allelic series); with HOXB6 [4], 10.3 upbm affinity estimate (log intensity, higher = more binding, comparable within an allelic series). In addition, the binding signal in the experiment with HOXB9 [13] is 12.5 upbm affinity estimate (log intensity, higher = more binding, comparable within an allelic series); with HOXC9 [14], 13.2 upbm affinity estimate (log intensity, higher = more binding, comparable within an allelic series); in the experiment with HOXC9 [6], 13.1 upbm affinity estimate (log intensity, higher = more binding, comparable within an allelic series); with HOXC10 [15] it was 12.8 upbm affinity estimate (log intensity, higher = more binding, comparable within an allelic series); with HOXD13 [8] it was 11.6 upbm affinity estimate (log intensity, higher = more binding, comparable within an allelic series); with HOXB9 [16] it was 12.2 upbm affinity estimate (log intensity, higher = more binding, comparable within an allelic series). Moreover, the binding signal in the experiment with HOXC9 [9] was 11 upbm affinity estimate (log intensity, higher = more binding, comparable within an allelic series); with HOXA7 [10] it was 8.94 upbm affinity estimate (log intensity, higher = more binding, comparable within an allelic series); with HOXB6 [11] it was 12.4 upbm affinity estimate (log intensity, higher = more binding, comparable within an allelic series).

With ACTCATTA, the binding signal with VENTX was 12.4 upbm affinity estimate (log intensity, higher = more binding, comparable within an allelic series); in the experiment with SHOX it was 9.29 upbm affinity estimate (log intensity, higher = more binding, comparable within an allelic series).

Turning to CCTACAGG, the binding signal in the experiment with HOXB9 [1] was 8.54 upbm affinity estimate (log intensity, higher = more binding, comparable within an allelic series); in the experiment with HOXB6 [4], 9 upbm affinity estimate (log intensity, higher = more binding, comparable within an allelic series); with HOXB9 [13], 8.25 upbm affinity estimate (log intensity, higher = more binding, comparable within an allelic series); with HOXB9 [16] it was 8.25 upbm affinity estimate (log intensity, higher = more binding, comparable within an allelic series); with HOXB6 [11], 8.98 upbm affinity estimate (log intensity, higher = more binding, comparable within an allelic series).

In the case of CGGTTCCC, the binding signal with HOXB9 [1] was 8.58 upbm affinity estimate (log intensity, higher = more binding, comparable within an allelic series); in the experiment with HOXB9 [13], 8.52 upbm affinity estimate (log intensity, higher = more binding, comparable within an allelic series); with HOXB9 [16], 8.49 upbm affinity estimate (log intensity, higher = more binding, comparable within an allelic series).

Consider CCCCCTCG, for which the binding signal in the experiment with HOXB9 [1] was 8.45 upbm affinity estimate (log intensity, higher = more binding, comparable within an allelic series); with HOXB9 [13] it was 8.63 upbm affinity estimate (log intensity, higher = more binding, comparable within an allelic series); with HOXB9 [16] it was 8.59 upbm affinity estimate (log intensity, higher = more binding, comparable within an allelic series).

On to CTAATGAC, for which the binding signal with VENTX is 12.5 upbm affinity estimate (log intensity, higher = more binding, comparable within an allelic series).

Turning to CCTGACCC, the binding signal with HOXB9 [1] was 8.77 upbm affinity estimate (log intensity, higher = more binding, comparable within an allelic series); in the experiment with HOXB9 [13], 8.65 upbm affinity estimate (log intensity, higher = more binding, comparable within an allelic series); with HOXB9 [16], 8.66 upbm affinity estimate (log intensity, higher = more binding, comparable within an allelic series).

For the sequence GGCCCCCC, the binding signal with HOXB9 [1] is 8.33 upbm affinity estimate (log intensity, higher = more binding, comparable within an allelic series); with HOXB9 [13] it was 8.39 upbm affinity estimate (log intensity, higher = more binding, comparable within an allelic series); in the experiment with HOXB9 [16], 8.36 upbm affinity estimate (log intensity, higher = more binding, comparable within an allelic series).

As to ATTAATCG, the binding signal with VENTX was 12.5 upbm affinity estimate (log intensity, higher = more binding, comparable within an allelic series); with PAX4, 11.6 upbm affinity estimate (log intensity, higher = more binding, comparable within an allelic series).

Consider GGAGCTCC, for which the binding signal was 8.62 upbm affinity estimate (log intensity, higher = more binding, comparable within an allelic series) in the experiment with HOXB9 [1]; 8.6 upbm affinity estimate (log intensity, higher = more binding, comparable within an allelic series) with HOXB9 [13]; 8.62 upbm affinity estimate (log intensity, higher = more binding, comparable within an allelic series) with HOXB9 [16].

For the sequence GCTAATGA, the binding signal in the experiment with VENTX was 12.5 upbm affinity estimate (log intensity, higher = more binding, comparable within an allelic series).

Regarding CCTCATTA, the binding signal with VENTX was 12.5 upbm affinity estimate (log intensity, higher = more binding, comparable within an allelic series).

On to ACTAATGA, for which, in the experiment with VENTX, the binding signal was 12.7 upbm affinity estimate (log intensity, higher = more binding, comparable within an allelic series).
